Compounds without any hit were thinned out: in the full panel of roughly 83,000, 20% have a hit.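 Single-dose data. Exposure time 48 hours. Values below 10 considered active.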 Activity calls are given as the source filed them.
Assays:
Experiment in all cases: NCI-60 one-dose screen, 48 h (100 = growth as untreated, 0 = no growth, -100 = all killed)
SK-MEL-2 melanoma = conditions: 10 µM unless noted
EKVX NSCLC = conditions: 10 µM unless noted
SN12C renal = conditions: 10 µM unless noted
UO-31 renal = conditions: 10 µM unless noted
TK-10 renal = conditions: 10 µM unless noted
ACHN renal = conditions: 10 µM unless noted
CAKI-1 renal = conditions: 10 µM
CCRF-CEM leukemia = conditions: 10 µM unless noted
MOLT-4 leukemia = conditions: 10 µM unless noted
SR leukemia = conditions: 10 µM unless noted
RPMI-8226 leukemia = conditions: 10 µM unless noted
OVCAR-8 ovarian = conditions: 10 µM unless noted
OVCAR-5 ovarian = conditions: 10 µM unless noted
OVCAR-4 ovarian = conditions: 10 µM unless noted
SK-OV-3 ovarian = conditions: 10 µM unless noted
IGROV1 ovarian = conditions: 10 µM unless noted
OVCAR-3 ovarian = conditions: 10 µM unless noted
HS 578T breast = conditions: 10 µM unless noted
NCI/ADR-RES ovarian = conditions: 10 µM unless noted
A498 renal = conditions: 10 µM unless noted

Measured: growth

CCCCCCNC(=O)Oc1ccc(/C(=C(\C)c2ccc(OC)cc2)c2ccc(OCCN(C)C)cc2)cc1
inactive: SK-MEL-2 melanoma 99.8% | EKVX NSCLC 75% | SN12C renal 78.8% | UO-31 renal 52.1% | TK-10 renal 107% | ACHN renal 88.3% | CAKI-1 renal 82.9% | CCRF-CEM leukemia 67.3% | MOLT-4 leukemia 44.5% | SR leukemia 13.1% | RPMI-8226 leukemia 19.4% | OVCAR-8 ovarian 86.4% | OVCAR-5 ovarian 86.8% | OVCAR-4 ovarian 90.9% | SK-OV-3 ovarian 103% | IGROV1 ovarian 68.4% | OVCAR-3 ovarian 91.3% | HS 578T breast 83.2% | NCI/ADR-RES ovarian 74.8%

O=C(O)CNS(=O)(=O)c1ccc(Oc2ccc(S(=O)(=O)NCC(=O)O)cc2)cc1
inactive: SK-MEL-2 melanoma 104% | EKVX NSCLC 96.9% | SN12C renal 93.5% | UO-31 renal 91.4% | TK-10 renal 101% | ACHN renal 98.9% | CAKI-1 renal 91.4% | A498 renal 69.9% | MOLT-4 leukemia 95.7% | SR leukemia 96.7% | RPMI-8226 leukemia 100% | OVCAR-8 ovarian 97.9% | OVCAR-5 ovarian 101% | OVCAR-4 ovarian 111% | IGROV1 ovarian 104% | OVCAR-3 ovarian 104% | HS 578T breast 95.2% | NCI/ADR-RES ovarian 102%

COc1cc(CNC(=O)/C=C/c2ccccc2)ccc1OCC(=O)NO
inactive: SK-MEL-2 melanoma 99.6% | EKVX NSCLC 95.2% | SN12C renal 95.8% | UO-31 renal 81.8% | TK-10 renal 102% | ACHN renal 93.3% | CAKI-1 renal 91.4% | CCRF-CEM leukemia 105% | MOLT-4 leukemia 95.7% | SR leukemia 97% | RPMI-8226 leukemia 102% | OVCAR-8 ovarian 98.2% | OVCAR-5 ovarian 102% | OVCAR-4 ovarian 108% | SK-OV-3 ovarian 98.9% | IGROV1 ovarian 98.1% | OVCAR-3 ovarian 104% | HS 578T breast 109% | NCI/ADR-RES ovarian 96.1%

COC[C@@]1(C)CC[C@]2(C)CC[C@]3(C)C(=CC[C@@H]4[C@@]5(C)CCCNC(C)(C)[C@@H]5CC[C@]43C)C2C1 (some centres undefined)
inactive: SK-MEL-2 melanoma 78.1% | EKVX NSCLC 76.9% | SN12C renal 51.6% | UO-31 renal 90.4% | TK-10 renal 110% | ACHN renal 87.1% | CAKI-1 renal 71.7% | CCRF-CEM leukemia 47.7% | MOLT-4 leukemia 34.1% | RPMI-8226 leukemia 21.3% | OVCAR-8 ovarian 88.6% | OVCAR-5 ovarian 80% | OVCAR-4 ovarian 65.6% | SK-OV-3 ovarian 104% | IGROV1 ovarian 52.3% | OVCAR-3 ovarian 78.3% | HS 578T breast 78.5% | NCI/ADR-RES ovarian 72.6%
active: SR leukemia 4.07%

COc1ccc(OC)c([C@H]2c3[nH]c4ccccc4c3C[C@H]3C(=O)N(CCCCCCC(=O)NO)CC(=O)N23)c1
inactive: SK-MEL-2 melanoma 86.6% | EKVX NSCLC 93.1% | SN12C renal 84.9% | UO-31 renal 78.5% | TK-10 renal 101% | ACHN renal 94.2% | CAKI-1 renal 78.4% | A498 renal 102% | MOLT-4 leukemia 63.2% | SR leukemia 36.7% | RPMI-8226 leukemia 60.4% | OVCAR-5 ovarian 100% | OVCAR-4 ovarian 80% | SK-OV-3 ovarian 86.2% | IGROV1 ovarian 71.6% | OVCAR-3 ovarian 76.3% | HS 578T breast 93.5% | NCI/ADR-RES ovarian 99.5%

Clc1ccc(-c2csc(N/N=C/c3nc4ccccc4n3C3CC3)n2)cc1
inactive: SK-MEL-2 melanoma 106% | EKVX NSCLC 92.2% | SN12C renal 104% | UO-31 renal 84.3% | TK-10 renal 85.6% | ACHN renal 104% | CAKI-1 renal 89.7% | A498 renal 108% | MOLT-4 leukemia 98.2% | SR leukemia 96.6% | RPMI-8226 leukemia 100% | OVCAR-8 ovarian 99% | OVCAR-5 ovarian 99.7% | OVCAR-4 ovarian 101% | SK-OV-3 ovarian 108% | IGROV1 ovarian 111% | HS 578T breast 106% | NCI/ADR-RES ovarian 102%

Cc1occc1-c1nc2s/c(=C\c3cn(-c4ccccc4)nc3-c3ccccc3)c(=O)n2n1
active: IGROV1 ovarian -96.2%
inactive: SK-MEL-2 melanoma 99.9% | EKVX NSCLC 99.4% | SN12C renal 89.3% | UO-31 renal 90.5% | TK-10 renal 106% | ACHN renal 108% | CAKI-1 renal 89.2% | A498 renal 92.9% | MOLT-4 leukemia 107% | RPMI-8226 leukemia 99.1% | OVCAR-8 ovarian 101% | OVCAR-5 ovarian 99.5% | OVCAR-4 ovarian 97% | SK-OV-3 ovarian 113% | HS 578T breast 105% | NCI/ADR-RES ovarian 97.9%

CC1(C)CC[C@]2(C(=O)N3CCCN(CC#N)CC3)CC[C@]3(C)C(=CC[C@@H]4[C@@]5(C)CC[C@H](O)C(C)(C)[C@@H]5CC[C@]43C)[C@H]2C1
inactive: SK-MEL-2 melanoma 76.8% | EKVX NSCLC 91.2% | SN12C renal 59.6% | UO-31 renal 63.7% | TK-10 renal 81.7% | ACHN renal 59% | CAKI-1 renal 43.7% | A498 renal 39.8% | CCRF-CEM leukemia 18.2% | MOLT-4 leukemia 19.1% | RPMI-8226 leukemia 19.9% | OVCAR-8 ovarian 55.7% | OVCAR-5 ovarian 84.1% | OVCAR-4 ovarian 86.7% | SK-OV-3 ovarian 83.7% | IGROV1 ovarian 66.1% | HS 578T breast 78.8% | NCI/ADR-RES ovarian 57.2%

CCOC(=O)Nc1cccc(-n2cnc3cc(-c4ccc(O)cc4)ccc32)c1
active: A498 renal -25.1% | NCI/ADR-RES ovarian 7.05%
inactive: SK-MEL-2 melanoma 15.8% | EKVX NSCLC 42.7% | SN12C renal 31.2% | UO-31 renal 26.4% | TK-10 renal 57.1% | ACHN renal 19.9% | CAKI-1 renal 33% | CCRF-CEM leukemia 24.5% | MOLT-4 leukemia 10.6% | RPMI-8226 leukemia 20.2% | OVCAR-8 ovarian 21.8% | OVCAR-5 ovarian 41.1% | SK-OV-3 ovarian 34% | IGROV1 ovarian 32.3% | HS 578T breast 16%

CCN1C(=O)N(CC)C2SC(N/N=C/c3ccc(OC)cc3)=NC21 (centres undefined)
inactive: SK-MEL-2 melanoma 61.4% | EKVX NSCLC 41.8% | SN12C renal 24.3% | UO-31 renal 43.5% | TK-10 renal 72.8% | ACHN renal 31.3% | CAKI-1 renal 48.7% | CCRF-CEM leukemia 13.1% | MOLT-4 leukemia 10.1% | SR leukemia 19.3% | RPMI-8226 leukemia 17.6% | OVCAR-8 ovarian 26% | OVCAR-5 ovarian 36.8% | OVCAR-4 ovarian 69.1% | SK-OV-3 ovarian 62.4% | IGROV1 ovarian 23.2% | HS 578T breast 31.9%
active: OVCAR-3 ovarian -13.1% | NCI/ADR-RES ovarian 2.95%

O=C(CSc1nnc(-c2cccs2)n1-c1ccccc1)Nc1ccc(F)cc1
inactive: SK-MEL-2 melanoma 110% | EKVX NSCLC 90.9% | SN12C renal 95.5% | UO-31 renal 59.1% | TK-10 renal 108% | ACHN renal 90.9% | CAKI-1 renal 87.3% | A498 renal 84.7% | MOLT-4 leukemia 85.6% | SR leukemia 71.6% | RPMI-8226 leukemia 105% | OVCAR-8 ovarian 93.5% | OVCAR-5 ovarian 97.3% | OVCAR-4 ovarian 96.4% | SK-OV-3 ovarian 82.5% | IGROV1 ovarian 95.4% | OVCAR-3 ovarian 111% | HS 578T breast 91.8% | NCI/ADR-RES ovarian 90.7%

O=S(=O)(Nc1ccc(-n2cnc3cc(-c4ccc(O)cc4)ccc32)cc1)C1CC1
inactive: SK-MEL-2 melanoma 95% | EKVX NSCLC 101% | SN12C renal 88.3% | UO-31 renal 55.6% | TK-10 renal 111% | ACHN renal 78.1% | CAKI-1 renal 66.3% | A498 renal 66% | CCRF-CEM leukemia 79.4% | MOLT-4 leukemia 72% | RPMI-8226 leukemia 79.8% | OVCAR-8 ovarian 88.7% | OVCAR-5 ovarian 107% | OVCAR-4 ovarian 78.2% | SK-OV-3 ovarian 117% | IGROV1 ovarian 86% | HS 578T breast 95% | NCI/ADR-RES ovarian 94.2%

Cc1cc(O)c2c(c1)C(=O)C(c1c(C)cc3c(c1O)C(=O)C=CC3=O)=CC2=O
inactive: SK-MEL-2 melanoma 123% | EKVX NSCLC 100% | SN12C renal 74.7% | TK-10 renal 14.2% | CAKI-1 renal 13.8% | CCRF-CEM leukemia 19.3% | MOLT-4 leukemia 41.4% | SR leukemia 11.1% | RPMI-8226 leukemia 15.2% | OVCAR-8 ovarian 82.5% | OVCAR-5 ovarian 117% | OVCAR-4 ovarian 86.3% | SK-OV-3 ovarian 89.2% | IGROV1 ovarian 108% | OVCAR-3 ovarian 23.4% | HS 578T breast 102% | NCI/ADR-RES ovarian 100%
active: UO-31 renal -14.9% | ACHN renal -8.41%

O=C1c2c(c3c4cc(Br)ccc4[nH]c3c3ccc4ccccc4c23)C(=O)N1CCN1CCCCC1
inactive: SK-MEL-2 melanoma 112% | EKVX NSCLC 81.1% | SN12C renal 41.1% | UO-31 renal 48.7% | TK-10 renal 132% | ACHN renal 18.5% | CAKI-1 renal 31.2% | A498 renal 72.7% | OVCAR-5 ovarian 99.8% | OVCAR-4 ovarian 95.2% | SK-OV-3 ovarian 57% | IGROV1 ovarian 59.8% | HS 578T breast 104%
active: MOLT-4 leukemia -1.44% | SR leukemia -21.6% | RPMI-8226 leukemia -36.5% | OVCAR-8 ovarian -51.8% | NCI/ADR-RES ovarian 6.23%

CCOC(=O)c1c(NCC(=O)Nc2cccc([N+](=O)[O-])c2)sc2c1CCCC2
inactive: SR leukemia 11.7%
active: SK-MEL-2 melanoma -43.2% | EKVX NSCLC -22.7% | SN12C renal -28.9% | UO-31 renal -17.7% | TK-10 renal -33.2% | ACHN renal -60.9% | CAKI-1 renal -20.2% | CCRF-CEM leukemia 8.8% | MOLT-4 leukemia 5.22% | RPMI-8226 leukemia -10.7% | OVCAR-8 ovarian -18.2% | OVCAR-5 ovarian -45.6% | OVCAR-4 ovarian -45.2% | SK-OV-3 ovarian -67.3% | IGROV1 ovarian -19.6% | OVCAR-3 ovarian -39.7% | HS 578T breast -14.8% | NCI/ADR-RES ovarian -36.7%

COc1ccc(CN2C(=O)/C(=C/c3nc(CO)cs3)SC2=S)cc1
inactive: SK-MEL-2 melanoma 98.2% | EKVX NSCLC 100% | SN12C renal 93% | UO-31 renal 67% | TK-10 renal 65.6% | ACHN renal 99.6% | CAKI-1 renal 77% | CCRF-CEM leukemia 61.1% | MOLT-4 leukemia 76.7% | SR leukemia 33.8% | RPMI-8226 leukemia 18.5% | OVCAR-8 ovarian 96.7% | OVCAR-5 ovarian 107% | OVCAR-4 ovarian 107% | SK-OV-3 ovarian 109% | IGROV1 ovarian 89.9% | OVCAR-3 ovarian 80.8% | HS 578T breast 101% | NCI/ADR-RES ovarian 97.8%

— PubChem BioAssay (NCI)
